Assay results from PubChem BioAssay.
Active and inactive are the calls of the source.

What was measured:
Albumin (Bos taurus) = Albumin (Bos taurus) (UniProt P02769); assay: compounds binding labelled BSA control protein – biochemical, small-molecule microarray, Alexa647 label, 635/667 nm fluorescence, artefact control for SMM control protein annotation, profiling panel (AID 1118); details: BSA-A647 binding, fluorescence 635 nm, higher = more signal;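 further: score merges 667 nm emission intensity and signal-to-noise per printed compound spot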
[1] = probe aXIP binding to arrayed compounds – biochemical, NeuroSMM set, 635/667 nm fluorescence, primary screen (AID 1119); details: small-molecule microarray, higher = more signal, called active from +8 up or from −8 down;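 further: probe is the protein aXip251-270 applied at 1 µg/mL to compound-printed slides; binding of probe to printed compounds measured as 667 nm fluorescence plus signal to noise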
[2] = probe aNOTCH3 binding on compound microarray – biochemical, small-molecule microarray, 635/667 nm fluorescence, primary screen (AID 1120); details: higher = more signal;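 further: probe is a biotin-tagged antibody raised against NOTCH3 rather than NOTCH3 protein; score merges spot fluorescence near 667 nm with spot signal to noise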
[3] = probe aNOTCH2 binding on compound microarray – biochemical, small-molecule microarray, 635/667 nm fluorescence, primary screen (AID 1121); details: higher = more signal;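 further: score merges feature fluorescence read at 667 nm with its signal to noise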
[4] = target: Carbonic anhydrase 2 (Homo sapiens) (UniProt P00918); assay: compounds binding carbonic anhydrase 2 – biochemical, small-molecule microarray, Alexa647-labelled CAII, profiling panel (AID 1122); details: CAII-A647 binding fluorescence, higher = more signal
[5] = COS7 lysate on small-molecule microarray, probe aHis, 635 nm (AID 1123); details: COS7 cell lysate, fluorescence, higher = more signal;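 further: z-score combines 667nm fluorescence intensity with signal-to-noise per printed compound spot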
[6] = probe aLAP1 signal on lysate-treated microarray – cell lysate, small-molecule microarray, COS7 lysate, primary screen (AID 1124); details: probe aLAP1, fluorescence, higher = more signal;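 further: lysate comes from COS7 cells expressing LAP1 and is applied at 0.3 µg/mL; score merges spot fluorescence near 667 nm with signal-to-noise over triplicate slides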
Sam68 (KHDRBS1) = assay: compounds binding KHDRBS1 protein – biochemical, small-molecule microarray, 635 nm fluorescence, primary screen (AID 1125); details: higher = more signal;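 further: score merges 667 nm channel intensity with signal to noise over triplicate slides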
[7] = test system: Chordin-like protein 2 (CHRDL2); assay: compounds binding chordin-like 2 – biochemical, small-molecule microarray, 635 nm fluorescence, primary screen (AID 1126); details: fluorescence 635 nm, higher = more signal;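 further: printed compound slides probed with Chrdl2 protein at 4 µg/mL for 1 h at 4 C; score merges 667 nm emission intensity with signal to noise over three replicate slides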
[8] = target: Concanavalin-A (Canavalia ensiformis) (UniProt P02866); assay: compounds binding concanavalin A lectin – biochemical, small-molecule microarray, Alexa647 label, 635 nm, artefact control for SMM control protein annotation, primary screen (AID 1127); details: ConA-A647 binding fluorescence, higher = more signal;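 further: z combines 667 nm emission intensity with signal-to-noise across three replicate slides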
[9] = compounds binding Alexa647 anti-His antibody – biochemical, small-molecule microarray, 635 nm fluorescence, artefact control for SMM control protein annotation, primary screen (AID 1128); details: higher = more signal;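 further: score merges feature fluorescence with signal-to-noise for each printed compound spot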
[10] = test system: Human papillomavirus type 1a E7 protein (residues 1-88); assay: HPV1a E7 small-molecule binders, primary screen, biochemical, small-molecule microarray, residues 1-88, 635 nm (AID 1129); details: small-molecule microarray binding, fluorescence 635 nm; higher = more signal
[11] = target: Focal adhesion kinase 1 (Homo sapiens) (UniProt Q05397); assay: PTK2 protein binding on printed compound slides – biochemical, small-molecule microarray, 635/667 nm fluorescence, BSA, DTT, primary screen (AID 1130); details: 635 nm fluorescence, higher = more signal;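 further: composite of spot emission at 667 nm and signal to noise over triplicate slides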
[12] = test system: Fibrinogen (Alexa647-labelled); assay: Alexa647-fibrinogen binding to printed small molecules – biochemical, small-molecule microarray, 635/667 nm fluorescence, artefact control for SMM control-protein annotation, profiling panel (AID 1131); details: fibrinogen-A647 binding fluorescence, higher = more signal;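 further: z-score merges 667 nm fluorescence with per-spot signal-to-noise over triplicate slides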
[13] = target: Follistatin (Homo sapiens) (UniProt P19883); assay: FST protein binding to printed compounds – biochemical, small-molecule microarray, 635/667 nm fluorescence, primary screen (AID 1132); details: 635 nm fluorescence, higher = more signal
[14] = target: Fibroblast growth factor 2 (Homo sapiens) (UniProt P09038); assay: basic fibroblast growth factor binding to printed compounds – biochemical, small-molecule microarray, 635/667 nm fluorescence, primary screen (AID 1133); details: FGF2, fluorescence 635/667, higher = more signal
[15] = JC-1 mitochondrial potential readout, lung cancer cells – cell-based, A549, JC-1 fluorescence, basal, 24 h, 100 nL, profiling panel (AID 1138); details: higher = more signal;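 further: A549 lung adenocarcinoma cells under basal conditions with no added stimulus; test concentration not given here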
Lefty1 = Lefty1 protein binding to printed compounds – biochemical, small-molecule microarray, 635/667 nm fluorescence, primary screen (AID 1139); details: fluorescence 635/667, higher = more signal
[16] = test system: wheat germ agglutinin (Triticum aestivum), Alexa647-labelled; assay: Alexa647-WGA lectin binding to printed small molecules – biochemical, small-molecule microarray, 635/667 nm fluorescence, artefact control for SMM control-protein annotation, profiling panel (AID 1140); details: WGA-A647 binding, 635 nm fluorescence, higher = more signal;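 further: score merges 667 nm feature emission with signal to noise over triplicate slides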
[17] = target: Luciferin 4-monooxygenase (Photinus pyralis) (UniProt P08659); assay: inhibition of purified Photinus pyralis luciferase – biochemical, luminescence, purified enzyme, 2006 set, primary screen (AID 1141); details: purified firefly luciferase, SteadyGlo luminescence, 30 min; higher = more signal, called active from +8 up or from −8 down;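 further: cell-free assay with purified firefly luciferase at 100 ng per well in PBS; test concentration not given here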
Chain of Luciferin 4-monooxygenase (Photinus pyralis) (P08659 whole entry, looked up): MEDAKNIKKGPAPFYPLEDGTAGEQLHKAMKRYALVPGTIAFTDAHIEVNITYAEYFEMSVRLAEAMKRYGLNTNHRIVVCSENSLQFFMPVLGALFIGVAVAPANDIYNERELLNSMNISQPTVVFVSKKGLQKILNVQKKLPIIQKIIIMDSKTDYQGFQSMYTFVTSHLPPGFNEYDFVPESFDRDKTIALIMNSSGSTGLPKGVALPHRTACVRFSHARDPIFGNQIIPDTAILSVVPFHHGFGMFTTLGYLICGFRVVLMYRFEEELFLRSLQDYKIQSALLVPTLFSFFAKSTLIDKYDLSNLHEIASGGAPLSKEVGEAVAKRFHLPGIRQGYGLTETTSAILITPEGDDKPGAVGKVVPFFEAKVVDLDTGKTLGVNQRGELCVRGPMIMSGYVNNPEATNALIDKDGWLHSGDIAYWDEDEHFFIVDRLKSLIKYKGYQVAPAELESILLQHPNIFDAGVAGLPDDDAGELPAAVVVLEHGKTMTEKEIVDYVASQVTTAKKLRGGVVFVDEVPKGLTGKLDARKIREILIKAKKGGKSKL

Chain of Fibroblast growth factor 2 (Homo sapiens) (P09038 whole entry, looked up): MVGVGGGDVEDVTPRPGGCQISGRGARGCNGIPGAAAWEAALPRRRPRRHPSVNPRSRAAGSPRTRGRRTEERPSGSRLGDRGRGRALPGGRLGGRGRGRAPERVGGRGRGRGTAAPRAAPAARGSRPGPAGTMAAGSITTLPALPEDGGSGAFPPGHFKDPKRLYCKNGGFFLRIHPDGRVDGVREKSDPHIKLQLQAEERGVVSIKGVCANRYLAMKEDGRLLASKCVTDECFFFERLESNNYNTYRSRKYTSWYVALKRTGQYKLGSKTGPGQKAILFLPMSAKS
Chain of Concanavalin-A (Canavalia ensiformis) (P02866 whole entry, looked up): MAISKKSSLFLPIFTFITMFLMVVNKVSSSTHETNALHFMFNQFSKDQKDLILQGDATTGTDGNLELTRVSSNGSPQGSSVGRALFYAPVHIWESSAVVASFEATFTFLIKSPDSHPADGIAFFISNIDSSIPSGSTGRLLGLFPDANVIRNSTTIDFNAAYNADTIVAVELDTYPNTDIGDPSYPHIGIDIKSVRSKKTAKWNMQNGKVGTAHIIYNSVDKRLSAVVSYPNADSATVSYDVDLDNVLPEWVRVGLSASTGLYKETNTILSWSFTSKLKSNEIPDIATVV
Chain of Focal adhesion kinase 1 (Homo sapiens) (Q05397 whole entry, looked up): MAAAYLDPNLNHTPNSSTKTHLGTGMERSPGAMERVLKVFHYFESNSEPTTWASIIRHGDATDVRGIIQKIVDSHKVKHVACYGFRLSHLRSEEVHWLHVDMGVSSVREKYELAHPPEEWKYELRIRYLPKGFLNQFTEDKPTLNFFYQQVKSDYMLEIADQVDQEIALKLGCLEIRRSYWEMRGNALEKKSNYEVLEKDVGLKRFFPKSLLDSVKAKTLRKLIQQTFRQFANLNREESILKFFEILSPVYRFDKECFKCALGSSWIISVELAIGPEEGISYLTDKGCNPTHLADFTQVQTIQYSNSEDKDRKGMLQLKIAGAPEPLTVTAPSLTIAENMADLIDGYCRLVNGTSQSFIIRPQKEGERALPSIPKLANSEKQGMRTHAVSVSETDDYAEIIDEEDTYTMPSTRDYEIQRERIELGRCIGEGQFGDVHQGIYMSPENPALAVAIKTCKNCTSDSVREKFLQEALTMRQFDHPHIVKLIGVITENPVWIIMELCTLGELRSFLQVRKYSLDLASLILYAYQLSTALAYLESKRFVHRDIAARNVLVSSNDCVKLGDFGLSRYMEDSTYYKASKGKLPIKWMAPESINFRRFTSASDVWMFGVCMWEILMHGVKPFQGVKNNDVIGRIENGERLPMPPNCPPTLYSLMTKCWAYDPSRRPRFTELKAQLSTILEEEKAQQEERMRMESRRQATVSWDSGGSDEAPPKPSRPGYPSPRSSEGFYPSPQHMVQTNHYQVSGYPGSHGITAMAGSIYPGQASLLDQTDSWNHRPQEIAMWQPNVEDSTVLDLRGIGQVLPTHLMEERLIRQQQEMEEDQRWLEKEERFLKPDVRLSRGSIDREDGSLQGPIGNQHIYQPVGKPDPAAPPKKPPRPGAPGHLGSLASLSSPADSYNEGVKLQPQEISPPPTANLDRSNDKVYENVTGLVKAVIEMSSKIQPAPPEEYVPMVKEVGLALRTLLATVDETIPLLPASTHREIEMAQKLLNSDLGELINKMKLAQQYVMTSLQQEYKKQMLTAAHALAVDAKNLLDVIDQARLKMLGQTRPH
Chain of Follistatin (Homo sapiens) (P19883 whole entry, looked up): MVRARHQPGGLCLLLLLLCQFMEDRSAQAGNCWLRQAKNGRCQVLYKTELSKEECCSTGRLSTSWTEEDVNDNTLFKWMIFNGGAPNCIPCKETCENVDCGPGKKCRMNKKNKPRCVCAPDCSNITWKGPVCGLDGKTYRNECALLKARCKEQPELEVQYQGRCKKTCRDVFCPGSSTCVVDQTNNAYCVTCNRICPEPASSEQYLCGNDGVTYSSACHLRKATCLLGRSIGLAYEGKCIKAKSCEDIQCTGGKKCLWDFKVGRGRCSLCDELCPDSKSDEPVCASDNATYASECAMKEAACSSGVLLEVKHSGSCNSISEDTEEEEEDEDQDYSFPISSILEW
Chain of Albumin (Bos taurus) (P02769 whole entry, looked up): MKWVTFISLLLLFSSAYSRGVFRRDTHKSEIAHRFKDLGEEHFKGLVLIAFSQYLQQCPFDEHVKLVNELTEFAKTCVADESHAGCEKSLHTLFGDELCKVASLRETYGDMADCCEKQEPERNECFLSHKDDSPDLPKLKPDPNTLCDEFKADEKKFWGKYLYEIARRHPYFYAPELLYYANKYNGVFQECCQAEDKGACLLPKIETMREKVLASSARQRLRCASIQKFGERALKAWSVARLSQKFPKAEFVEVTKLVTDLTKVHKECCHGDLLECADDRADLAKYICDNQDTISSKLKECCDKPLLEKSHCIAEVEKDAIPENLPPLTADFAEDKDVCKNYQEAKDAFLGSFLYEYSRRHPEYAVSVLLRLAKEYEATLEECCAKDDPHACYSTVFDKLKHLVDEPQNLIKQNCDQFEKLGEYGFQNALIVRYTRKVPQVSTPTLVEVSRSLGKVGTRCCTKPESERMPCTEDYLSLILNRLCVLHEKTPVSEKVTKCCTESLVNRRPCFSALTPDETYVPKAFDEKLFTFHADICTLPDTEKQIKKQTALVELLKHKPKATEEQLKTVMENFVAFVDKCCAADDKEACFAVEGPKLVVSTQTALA

Structure (SMILES)	composite z-score (Albumin (Bos taurus))	composite Z-score [1]	composite z-score [2]	composite z-score [3]	composite z-score [4]	composite z-score [5]	composite z-score [6]	composite z-score (Sam68 (KHDRBS1))	composite z-score [7]	composite z-score [8]	composite z-score [9]	composite z-score [10]	composite z-score [11]	composite z-score [12]	composite z-score [13]	composite z-score [14]	z-score [15]	composite z-score (Lefty1)	composite z-score [16]	z-score [17]
CCCCN1CC=CC23O[C@@H]4C=CCOC(=O)[C@@H]4[C@H]2C(=O)N(CCCCCO)[C@@H]3C1=O (stereo not given in full)	0.914	0.102 (inactive)	-0.199	-0.0422	0.858	1.8	1.3	-0.445	-0.769	-1.08	0.0981	-0.444	-0.204	-0.921	-0.712	-0.342	-0.478	-0.393	-0.651	0.01 (inactive)
COc1cc(CO)cc(I)c1O[C@H]1C=C(C(=O)NCCO)C[C@@H](N(CCN2CCOCC2)C(=O)C2CCOC2)[C@@H]1O (stereo not given in full)	-1.02	0.0953 (inactive)	0.189	-0.0729	0.0321	-0.204	0.459	0.322	0.486	-0.169	-0.504	-0.233	-0.508	0.651	0.581	0.675	1.86	0.792	-0.201	-1.13 (inactive)
COC(=O)[C@@]1(Cc2ccc(OC)cc2)[C@H]2c3cc(C(=O)N(C)C)n(Cc4cccc5ccccc45)c3C[C@H]2CN1C(=O)c1ccccc1	1.02	0.0388 (inactive)	0.726	0.624	0.753	3.03	0.506	0.432	0.0735	0.976	1.54	1.26	0.306	1.02	0.202	-0.225	-0.78	0.566	1.03	0.629 (inactive)
COc1ccc([Si](C)(C)[C@H]2[C@H](CCO)O[C@@]3(C(=O)N(Cc4ccc(N5C(=O)COc6ccccc65)cc4)c4ccccc43)[C@@H]2C)cc1	0.373	0.485 (inactive)	-0.241	-0.176	-0.05	0.303	-0.0122	0.504	-1.13	-0.116	1.04	0.0091	-0.187	0.27	-0.566	-0.684	0.272	-0.072	0.484	0.0706 (inactive)
C=CCOC(=O)[C@H]1[C@@H]2C(=O)O[C@@H](c3ccccc3)[C@@H](c3ccccc3)N2[C@@H](c2ccc(OCCOC(=O)[C@H]3C[C@H]4C(=O)N5CCC[C@H]5C(=O)N4[C@H]3c3ccc(O)cc3)cc2)[C@]12C(=O)Nc1ccccc12	-1.36	0.171 (inactive)	0.141	-0.0928	0.576	2.25	0.793	1.32	1.25	1.11	0.442	1.26	1.13	0.598	1.39	1.96	-1.42	1.42	0.0976	-0.205 (inactive)
